The text below walks through data of PubChem BioAssay AID449762 (Southern Research Specialized Biocontainment Screening …, 2010).

Out of some 330,000 compounds screened, about 1,900 (0.58%) were called active. About 4% were inconclusive and are not listed. Only a sample is shown. Potency and affinity values are given separately. Values without a mark were called inactive. No stated cut-off is given here; in the data, inconclusive means inhibition above about 70% without an active follow-up result; inactive means below that.

This experiment can be described thus: M. tuberculosis growth inhibition, HTS (AID 449762).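 Further: bacterial growth assessed after seven days of incubation.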 The settings on record: M. tuberculosis H37Rv growth inhibition, 7H9 media; at 25 µM; stronger effect = higher value.
By inhibition is commonly meant the drop in the measured response relative to a control, in per cent. Regarding `Cc1nn(-c2ccc([N+](=O)[O-])cc2)c2c1C(c1ccc(OC(F)F)cc1)N1C(=N2)C(=O)Nc2ccccc21` (stereo not drawn), the inhibition is 65.4%.
The same measure for `Cc1nn(-c2ccc([N+](=O)[O-])cc2)c2c1C(c1cccc(Br)c1)N1C(=N2)C(=O)Nc2ccccc21` (stereo not drawn): 15.9%; for `Cc1cc(C(=O)NCC(=O)OCC(=O)Nc2ccc(OC(F)F)cc2)ccc1[N+](=O)[O-]`: -2.28%; for `CC(C)NC(=O)[C@@H]1CSC2c3ccccc3C(=O)N21` (stereo partly drawn): -1.97%.
For the compound `O=C(C[C@@H]1C/C=C\CCCC(=O)OC[C@@H]2CCCN2C1=O)N[C@H](CO)Cc1ccccc1`, the inhibition was 7.5%.
In the case of `Cc1cc(SCC(=O)NCCN2C(=O)CSC2=O)nc2c(C)cccc12`, the inhibition is 4.1%.
`Cc1cccc(NC(=O)c2cc3c(s2)-c2c(C)cccc2OC3)n1`: the inhibition is 0.14%.
Take `Cc1cccc2c1-c1sc(C(=O)Nc3cccc([N+](=O)[O-])c3C)cc1CO2`: the inhibition is -9.42%.
In the case of `Cc1cccc(OCCCC(=O)Nc2nccs2)c1C`, the inhibition was 8.02%.
`O=C(c1sccc1-c1ccccc1)N1CCN(S(=O)(=O)c2ccccc2)CC1`: the inhibition is -22.5%.
For the compound `COCCNc1nc(SCC(=O)N2CCN(c3ccccc3OC)CC2)nc2ccccc12`, the inhibition is -10.5%.
Take `[O-][n+]1c2ccccc2c2n1CCN=C2c1ccc(Cl)cc1`: the inhibition is 0.84%.
For `COc1ccc2c3n([n+]([O-])c2c1)CCN=C3c1ccc(C)cc1`, the inhibition is 17%.
The figure for `O=C(O)c1ccc(Cn2ccc3ccccc32)o1` is 2%; for `CCOc1ccccc1NC(=O)CSC1=C(C#N)C(c2ccco2)C(C(=O)Nc2nc3ccccc3s2)=C(C)N1` (stereo not drawn) it is 49.6%.
`CC(=O)C1=C(C)NC(SCC(=O)c2ccc(Cl)cc2)=C(C#N)C1c1ccco1` (stereo not drawn): the inhibition is 2.1%.
`CC1=C(C(=O)Nc2ccccc2)C(c2ccco2)C(C#N)=C(SCC(=O)Nc2cccc(C)c2C)N1` (stereo not drawn): the inhibition is -1.31%.
As to `CC(=O)C1=C(C)NC(SCC(N)=O)=C(C#N)C1c1ccco1` (stereo not drawn), the inhibition is -6.56%.
For `CCOc1ccccc1CN1CCN(CC2CC2)CC1CCO` (stereo not drawn), the inhibition is -1.16%.
With `COCCCNC(=O)CC(NCCCOC)C(=O)O` (stereo not drawn), the inhibition is 0.77%.
For `COC(=O)c1ccc(NS(=O)(=O)N(C)C)cc1`, the inhibition is -1.07%.
As to `Nc1c(N(CCC2=CCCCC2)C(=O)c2ccco2)c(=O)[nH]c(=O)n1Cc1ccccc1`, the inhibition was 9.03%.
On to `Cc1ccc(C(=O)N(CCC2=CCCCC2)c2c(N)n(Cc3ccccc3)c(=O)[nH]c2=O)o1`, for which the inhibition was 6.47%.
Regarding `CS(=O)(=O)c1ccc(Cl)c(NC(=O)COC(=O)CCN=C2NS(=O)(=O)c3ccccc32)c1`, the inhibition is -3.06%.
As for `O=C(CCl)NN1C(=O)NC(c2ccccc2)(c2ccccc2)C1=O`, the inhibition was 2.88%.
Regarding `Cc1ccc(S(=O)(=O)NCC(=O)OCc2cc(=O)oc3cc(C)ccc23)cc1`, the inhibition was -1.73%.
On to `O=C(NC(=S)Nc1ccc2[nH]c(=O)[nH]c2c1)c1ccccc1F`, for which the inhibition was -4.55%.
The figure for `Brc1ccc2c(c1)C(C1=NCCN1)c1ccccc1CS2` (stereo not drawn) is 0.75%; for `Clc1ccc2c(c1)C(OC1CN3CCC1CC3)c1ccccc1CS2` (stereo not drawn) it is 9.17%.
The figure for `NC(=S)N/N=C/c1c(O)ccc2ccccc12` is -0.33%; for `CN(C)/N=C/c1c(O)ccc2ccccc12` it is 27.8%.
`CCCN(CCC)C(=O)c1ccc2nc(-c3ccc(OC)c(OC)c3)c(-c3ccc(OC)c(OC)c3)nc2c1`: the inhibition is -2.59%.
As for `CC1CCCN(C(=O)Cc2cccc3ccccc23)C1` (stereo not drawn), the inhibition is 7.05%.
As for `CCN(c1ccccc1)S(=O)(=O)c1cccc(C(=O)Nc2ccc(C)cn2)c1`, the inhibition is -11.7%.
Turning to `COc1cccc(-c2cccc(NC(=O)C3CCN(C4CCOCC4)CC3)c2)c1`, the inhibition is 6.63%.
As to `Cc1ccc(/C=N/N2C(=O)C3C(C2=O)C2C=CC3C23CC3)o1` (stereo not drawn), the inhibition is -4.61%.
As to `O=C1C2C(C(=O)N1/N=C/c1ccc(N3CCCCC3)o1)C1C=CC2C12CC2` (stereo not drawn), the inhibition was 6.38%.
The figure for `CC(C)(C)n1nnnc1C(c1ccc(Cl)cc1)N1CCCc2ccccc21` (stereo not drawn) is -4.81%; for `N#C/C(=N\Nc1ccccc1)C(N)=S` it is 2.54%.
With `N#C/C(=N\Nc1ccc(Cl)cc1)C(N)=S`, the inhibition is 59.5%.
In the case of `Cc1ccc(C)c(N=Nc2nc3ccccc3n2C)c1`, the inhibition was -4.4%.
For `Cn1c(NN=O)nc2ccccc21`, the inhibition was 0.37%.
For the compound `CCCCCc1ccc(-c2cn(CN3C(=O)c4ccccc4C3=O)nn2)cc1`, the inhibition was -0.74%.
With `COC(=O)c1cc(COC(=O)c2ccc3ccccc3n2)oc1C`, the inhibition is 5.66%.
In the case of `CCc1cccc(NC(=O)Cc2ccc([N+](=O)[O-])cc2)c1`, the inhibition was -1.32%.
In the case of `O=C(Cc1ccc([N+](=O)[O-])cc1)Nc1ccc(Cl)cc1`, the inhibition is -3.64%.
`Fc1ccc(CSc2ccc3nnc(-c4cccnc4)n3n2)cc1`: the inhibition was -5.63%.
Regarding `Cn1c(-c2ccc(=O)[nH]c2)nc2ccccc21`, the inhibition is -2.91%.
`COC(=O)CC(NC(=O)c1ccco1)c1cccc2ccccc12` (stereo not drawn): the inhibition is -11%.
Take `C[C@]12CC[C@@H]3c4ccc(O)cc4CC[C@H]3[C@@H]1CC[C@@H]2OC(=O)CCC(=O)O`: the inhibition is 5.59%.
Take `CC(=O)O[C@H]1CC[C@H]2[C@@H]3CCc4cc(O)ccc4[C@H]3CC[C@]12C`: the inhibition is 3.79%.
`COc1ccc(/C=N/NC(=O)c2nonc2C)cc1`: the inhibition was 5.08%.
For the compound `COc1ccc(CCNC(=O)CSc2nn(-c3ccccc3)c(=S)s2)cc1`, the inhibition was -1.49%.
Take `COc1ccc(C(=O)N(Cc2ccco2)C(C(=O)NC2CCCC2)c2ccc(O)cc2)cc1OC` (stereo not drawn): the inhibition is -4.43%.
Consider `O=C(NC1CCCCC1)C(c1ccc2ncccc2c1)N(Cc1ccc2c(c1)OCO2)C(=O)c1cccs1` (stereo not drawn), for which the inhibition was 7%.
As to `COc1cc(C(=O)Nc2ccc3nc4n(c(=O)c3c2)CCCC4)ccc1Br`, the inhibition was 0.83%.
As for `O=[N+]([O-])c1ccc(N2CCN(Cc3ccccc3)CC2)s1`, the inhibition is 62.1%.
Turning to `O=[N+]([O-])c1ccc(CN2CCCCCC2)s1`, the inhibition was -2.04%.
